From PubChem
An excerpt weighted towards active compounds, which were near 4.1% of everything screened.
hcDAF-12 act: H. contortus DAF-12 nuclear receptor activators, primary screen, cell-based, luminescence, HEK293, lit1-tk-luc reporter; HEK293 hcDAF-12 lit1-tk-luc reporter; 0% DMSO, 100% Δ7-dafachronic acid; activation, % at 6.8 µM; 370,000 tested, 1.4% active;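 active = activation above the mean of all tested compounds plus 3 SD, cut at about 5.5% in these data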;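 note: 100% = response to 3 µM Δ7-dafachronic acid high control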
ssDAF12 agonist: S. stercoralis DAF-12 nuclear receptor activators, primary screen, cell-based, luminescence, HEK293, GRIP1 co-expression, lit1-tk-luc; Nuclear hormone receptor DAF-12 (Strongyloides stercoralis); HEK293 ssDAF-12/GRIP1 lit1-tk-luc reporter; % of 3 µM dafachronic acid response; activation, % at 6.8 µM; 370,000 tested, 1% active;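 active = activation above the mean over all tested compounds plus 3 SD, cut at about 0.9% in these data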;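 note: 0% = DMSO-only wells and 100% = 3 µM delta7-dafachronic acid wells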
hgDAF12 agonist: H. glycines DAF-12 receptor agonists, primary screen, cell-based, luminescence, HEK293, GAL4 fusion, UAS-luciferase; HEK293 GAL4-hgDAF12 UAS-luciferase reporter, agonist luminescence; normalized to butyrate control; AID 687014, 2013; activation, % at 6.8 µM; 370,000 tested, 1.8% active; Nuclear hormone receptor DAF-12 (Heterodera glycines), GAL4 fusion;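 active = activation above a cutoff set at the mean of all screened compounds plus 3 SD, cut at about 10% in these data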;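 note: 0% = DMSO wells and 100% = sodium butyrate wells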
DAX1 inh-1: DAX1 (NR0B1) inhibitors, primary screen, cell-based, HEK293, Gal4-DAX1, luciferase luminescence; 340,000 tested, 0.99% active; inhibition, % at 6.75 µM; HEK293 Gal4-DAX1 luciferase reporter; AID 504766, 2011; Nuclear receptor subfamily 0 group B member 1 (Homo sapiens), P51843;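 active = inhibition above the mean over all tested compounds plus 3 SD, cut at about 4.2% in these data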;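 note: 0% = DAX1-transfected cells with DMSO and 100% = empty-vector control cells with DMSO; inhibition shows as a rise in luminescence from relieved DAX1 repression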
Target sequence (P51843 207-470 limits assumed): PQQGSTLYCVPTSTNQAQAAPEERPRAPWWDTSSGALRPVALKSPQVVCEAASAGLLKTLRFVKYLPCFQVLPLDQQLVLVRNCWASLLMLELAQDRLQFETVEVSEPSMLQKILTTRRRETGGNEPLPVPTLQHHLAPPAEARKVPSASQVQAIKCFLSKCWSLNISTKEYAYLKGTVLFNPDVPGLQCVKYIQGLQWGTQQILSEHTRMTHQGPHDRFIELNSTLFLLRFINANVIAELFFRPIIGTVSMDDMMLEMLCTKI
DAX1 inh-2: DAX1 (NR0B1) inhibitors on StAR promoter, primary screen, cell-based, luminescence, SF-1 (NR5A1), full-length DAX-1 | HEK293T StAR-luciferase reporter, SF-1/DAX-1 repression relief | AID 652010, 2013 | inhibition, % at 6.8 µM | 370,000 tested, 1.1% active;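 active = inhibition above the mean over all tested compounds plus 3 SD, cut at about 3.6% in these data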;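 note: 0% = DAX-1 cells with DMSO and 100% = cells lacking DAX-1 with DMSO; higher inhibition means more luminescence from relief of DAX-1 repression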
hgDAF12 ag: H. glycines DAF-12 receptor agonists, confirmation, cell-based, luminescence, HEK293, GAL4-LBD fusion | shares compounds with hgDAF12 agonist | HEK293 GAL4-hgDAF12 luciferase reporter, agonist mode; percent of butyrate response | activation, % at 6.8 µM | 3,300 tested, 80% active | AID 743050, 2013;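 active = mean activation over triplicate wells above the hit cutoff derived from the earlier primary screen, cut at about 11% in these data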;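 note: 0% = DMSO low control and 100% = 2 mM sodium butyrate high control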
LXR ag 2: LXR agonists, Gal4 luciferase reporter, confirmation, counter-screen for hgDAF-12 agonist project, cell-based, luminescence, HEK293, H. glycines campaign; activation, % at 6.8 µM; AID 743051, 2013; 3,300 tested, under 10 active; shares compounds with hgDAF12 agonist; 24 h;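 active = mean activation of the triplicate above a set limit carried over from the primary screen, none filed active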
An asterisk follows results filed as active; . = not tested or not shown.

SMILES | hcDAF-12 act | ssDAF12 agonist | hgDAF12 agonist | DAX1 inh-1 | DAX1 inh-2 | hgDAF12 ag | LXR ag 2
COc1ccc(C(=O)CN2CCN(CCN3C(=O)c4cccc5cccc(c45)C3=O)CC2)cc1 | -0.9 | -0.8 | -0.1 | -0.5 | -0.2 | . | .
Cc1cccc(C2NC(=O)c3ccccc3N2)c1 (centres undefined) | 2.4 | -0.1 | 16.0* | 2.0 | 2.6 | 13.7* | 0.4
O=C(N[C@H](Cc1ccccc1)C(=O)N1CCN(Cc2ccccn2)CC1)[C@H]1O[C@@H](n2ccc(=O)[nH]c2=O)[C@H](O)[C@@H]1O | -0.8 | -0.8 | 4.6 | . | 1.1 | . | .
Cc1ccc(Nc2n[nH]c(=S)s2)cc1C | 3.3 | -0.7 | 17.9* | 3.1 | 3.8* | 11.1* | 0.5
O=C(/C=C/c1ccc(Br)cc1)NC(=O)c1ccccc1O | 4.8 | -0.2 | 13.3* | 0.1 | 3.0 | 12.2* | 0.7
N#Cc1ccccc1OCc1nnc(-c2ccccc2Br)o1 | 3.6 | 0.2 | 15.1* | 2.3 | 2.1 | 11.3* | 0.6
COC(=O)[C@]12C[C@H](CC(=O)NCc3ccc(C)o3)C(=O)N(Cc3ccc(Cl)cc3Cl)C1=C[C@H](C1CCCC1)O[C@@H]2C | -1.0 | -0.4 | 1.6 | . | -2.0 | . | .
C#CCN1CC(N(C)CCOC(=O)c2ccc(C(C)(C)C)cc2)CS1(=O)=O (centres undefined) | 2.5 | -0.9 | -2.7 | . | -0.5 | . | .
CC(=O)NCCC(=O)Nc1nc2ccc(Oc3ccccc3)cc2s1 | 5.0 | 0.6 | 21.0* | 1.9 | 2.4 | 14.9* | 0.7
CCc1cccc(Nc2cc(C)n(-c3cccc(CC)c3)c(=O)c2)c1 | -1.5 | -0.8 | 3.6 | . | 1.1 | . | .
CCN1CCN(C(=O)c2ccc(-c3nc4ccccc4s3)s2)CC1 | 3.8 | 0.8 | 17.4* | 2.5 | 4.3* | 11.2* | 0.8
CCCC(=O)Nc1ccc(NC(=O)c2ccccn2)cn1 | 2.7 | 1.2* | 13.3* | 2.0 | 2.5 | 9.3 | 0.5
COc1ccc2c(c1)CN1C(=O)N(Cc3ccccc3)S(=O)(=O)CC21 (centres undefined) | -1.3 | -0.3 | 3.9 | . | -0.6 | . | .
CC(C)C(N)c1csc(Nc2nncc3ccccc23)n1 (centres undefined) | 2.4 | -0.9 | 14.0* | . | 2.5 | 7.5 | 0.3
Cc1cc(C)cc(N2Cc3ccccc3C2)c1 | -0.1 | -1.0 | -2.6 | 0.1 | 0.6 | . | .
Cc1ccc(-n2c(SCC(=O)Nc3ccc4cn[nH]c4c3)nnc2-c2ccccc2)cc1 | 0.4 | -1.6 | -1.7 | . | -2.1 | . | .
Cc1nc(Nc2ccc3c(c2)OCCO3)c2oc3ccccc3c2n1 | -0.8 | -1.2 | -2.6 | -0.3 | -0.1 | . | .
CCC(C)N1CCCC1C(=O)Nc1c(C)cc(C)cc1C (centres undefined) | -0.4 | -0.9 | -0.6 | 0.9 | -0.7 | . | .
O=C1c2cccn2CC2Cc3ccccc3N12 (centres undefined) | 6.5* | -0.1 | 14.6* | . | . | 16.9* | 0.6
O=C(NCCC1=CCCCC1)Nc1ccc2nsnc2c1 | 5.9* | 0.0 | 19.7* | 2.9 | 3.8* | 14.2* | 0.7
COC(=O)[C@H](C)NC(=O)[C@@H]1CCCN1C(=O)CNP(=O)(OCc1ccccc1)OCc1ccccc1 | -1.8 | -1.2 | 0.1 | . | . | . | .
O=C(CNS(=O)(=O)c1cc2ccccc2s1)N1CCN(c2ccccn2)CC1 | -2.1 | -1.0 | -2.0 | . | -0.9 | . | .
COC(=O)[C@H](C)NC(=O)[C@@H]1CC=C[C@@H]2CCN(CCc3ccccc3)C(=O)[C@@H]21 | 0.8 | -1.2 | -0.3 | . | . | . | .
CC1=C/C(=N\NC(=O)c2cccs2)CC(C)(C)C1 | 4.2 | -0.4 | 16.6* | -0.1 | 1.0 | 1.3 | 0.0
